Results from the supplement of paper PMC3545927.
The other results are listed elsewhere or left out. The true hit rate is not given.

Target: furin, P09958
Test: furin cleavage Z-score vs untreated control; higher = more cleavage, active = 3.5 or more, inactive = 1 or less, 8 variable residues between constant flanks
Outline: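 Sequencing of released DNA, tagged with adapters by PCR, gave read counts used as abundance. That DNA was freed when purified furin cut N-terminally bead-bound 8-mer peptides fused to a cDNA oligonucleotide, in 0.01 ml reactions at 1:10 enzyme:substrate in 50 mM HEPES pH 7.5 with CaCl2 and NaCl, lasting 7.5, 15 or 30 min. The cleavage Z-score was the lowess-adjusted log count versus furin-free reactions, scaled by median absolute deviation.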

Chain of furin, P09958 (P09958 whole entry): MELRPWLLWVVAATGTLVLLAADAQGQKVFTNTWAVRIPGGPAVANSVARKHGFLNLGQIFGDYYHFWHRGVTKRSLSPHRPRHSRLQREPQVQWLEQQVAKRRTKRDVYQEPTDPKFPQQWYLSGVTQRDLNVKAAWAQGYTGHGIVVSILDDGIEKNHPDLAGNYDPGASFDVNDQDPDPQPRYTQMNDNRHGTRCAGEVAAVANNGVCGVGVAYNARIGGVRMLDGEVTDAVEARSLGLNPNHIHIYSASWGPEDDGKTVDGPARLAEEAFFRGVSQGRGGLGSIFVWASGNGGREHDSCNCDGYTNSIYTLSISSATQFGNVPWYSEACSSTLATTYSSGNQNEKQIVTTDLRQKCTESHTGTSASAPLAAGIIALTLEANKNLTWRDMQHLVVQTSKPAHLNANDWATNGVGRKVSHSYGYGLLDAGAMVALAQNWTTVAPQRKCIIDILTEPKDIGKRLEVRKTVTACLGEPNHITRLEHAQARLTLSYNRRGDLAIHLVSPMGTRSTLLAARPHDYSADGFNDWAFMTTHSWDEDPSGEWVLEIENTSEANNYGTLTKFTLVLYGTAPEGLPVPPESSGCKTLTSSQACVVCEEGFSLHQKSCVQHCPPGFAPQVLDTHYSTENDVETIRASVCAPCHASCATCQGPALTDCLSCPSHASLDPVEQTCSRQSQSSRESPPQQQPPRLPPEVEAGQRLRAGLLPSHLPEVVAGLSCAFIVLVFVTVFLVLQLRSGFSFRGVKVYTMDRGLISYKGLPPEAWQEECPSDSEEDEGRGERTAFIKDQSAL

| Sequence | furin cleavage Z-score (7.5 min) | furin cleavage Z-score (15 min) | furin cleavage Z-score (30 min) |
| --- | --- | --- | --- |
| CAMEECSAHLAGNASASA [HC1723] | 1.16 | 1.94 | 0.224 (inactive) |
| CAANHDSPDAAGNASASA [HC1269] | -0.381 (inactive) | 0.0398 (inactive) | -1.93 (inactive) |
| CAEVVTWTWVAGNASASA [HC147] | 0.828 (inactive) | 0.782 (inactive) | -0.799 (inactive) |
| CAAPARWPRSAGNASASA [FS-974] | 8.41 (active) | 5.86 (active) | 6.73 (active) |
| CAAEGWWARSAGNASASA [FS-394] | 0.0718 (inactive) | 0.063 (inactive) | -0.127 (inactive) |
| CAESSRLLRSAGNASASA [FS-994] | -0.56 (inactive) | -0.471 (inactive) | -0.146 (inactive) |
| CAKQRRLPRSAGNASASA [FS-678] | 5.31 (active) | 3.74 (active) | 3.02 |
| CANLGRLYRSAGNASASA [FS-1546] | 1.72 | 0.0213 (inactive) | 0.362 (inactive) |
| CAESRRLPRSAGNASASA [FS-1321] | 4.7 (active) | 3.1 | 2.83 |
| CAAPQRLPRSAGNASASA [FS-1305] | 5.56 (active) | 4.41 (active) | 3.78 (active) |
| CATPGCVPCVAGNASASA [HC272] | -0.91 (inactive) | 0.456 (inactive) | 0.199 (inactive) |
| CAILNRPKRYAGNASASA [FS-666] | 4.17 (active) | 4.91 (active) | 4.53 (active) |
| CAHHQRPKRYAGNASASA [FS-792] | 8.28 (active) | 9.17 (active) | 7.59 (active) |
